From PubChem BioAssay
The source made the active and inactive calls. Unless noted, no rule for the calls is given here.

Experiments:
[1] = HepG2 liver cancer cell viability effects, profiling panel, resazurin fluorescence, 24 h, PK04 Diversity Set (AID 1172); conditions: higher = more signal; also: test concentration not given here
[2] = basal S. cerevisiae growth modulation, no modifier, primary screen, OD600, strain BY4716, 24 h, basal condition (AID 1173); conditions: OD600, 24 h, higher = more signal, called active from +8 up or from −8 down
[3] = MM1S myeloma cell viability, profiling panel, resazurin fluorescence, basal, 24 h, PK04 Diversity Set (AID 1174); conditions: higher = more signal, called active from +8 up or from −8 down;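 also: MM1S multiple myeloma cell line; test concentration not given here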
[4] = biological target: Dihydroorotate dehydrogenase (quinone), mitochondrial (Plasmodium falciparum (isolate 3D7)) (UniProt Q08210); assay: PfDHODH enzyme inhibitors, primary screen, biochemical, C-terminal His tag, absorbance 600 nm (AID 1175); conditions: DCIP absorbance 600 nm, higher = more signal, called active from +8 up or from −8 down;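 also: recombinant parasite enzyme with a five histidine tag at its C terminus; test concentration not given here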
[5] = P. aeruginosa biofilm formation inhibitors, primary screen, strain PAO1, LB-PBS medium, absorbance 600 nm (AID 1176); also: test concentration not given here; conditions: P. aeruginosa PAO1 growth/biofilm, A600, 12 h; higher = more signal
[6] = S. cerevisiae RM11-1a growth modifiers, primary screen, strain RM11-1a, OD600, basal, 24 h (AID 1177); conditions: OD600, 24 h, higher = more signal, called active from +8 up or from −8 down;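 also: cultures grown under basal conditions with no added stressor; test concentration not given here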
[7] = E. coli acrAB mutant growth effects, primary screen, E. coli filamentation inducers, strain DRC39, OD650, 24 h (AID 1178); conditions: higher = more signal, called active from +8 up or from −8 down;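 also: growth measured as culture turbidity by optical density at 650 nm; test concentration not given here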
[8] = E. coli acrAB mutant growth effects, primary screen, E. coli filamentation inducers, strain DRC39, OD650, 48 h (AID 1179);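 also: screen aims at cell division blockers that make cells filament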; conditions: E. coli DRC39 delta-acrAB growth, higher = more signal, called active from +8 up or from −8 down
[9] = RPMI8226 myeloma cell viability, profiling panel, resazurin fluorescence, basal, 24 h, PK04 Diversity Set (AID 1180); conditions: higher = more signal;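 also: RPMI8826 multiple myeloma cell line at 5000 cells per well; test concentration not given here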
[10] = biological target: E3 ubiquitin-protein ligase XIAP (Homo sapiens) (UniProt P98170); assay: XIAP binders, primary screen, biophysical, small-molecule microarray, fluorescence 635 nm (AID 1181); conditions: small-molecule microarray binding, higher = more signal;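 also: score merges 667 nm emission and signal to noise over triplicate slides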
Sequence of E3 ubiquitin-protein ligase XIAP (Homo sapiens) (P98170 whole entry, looked up): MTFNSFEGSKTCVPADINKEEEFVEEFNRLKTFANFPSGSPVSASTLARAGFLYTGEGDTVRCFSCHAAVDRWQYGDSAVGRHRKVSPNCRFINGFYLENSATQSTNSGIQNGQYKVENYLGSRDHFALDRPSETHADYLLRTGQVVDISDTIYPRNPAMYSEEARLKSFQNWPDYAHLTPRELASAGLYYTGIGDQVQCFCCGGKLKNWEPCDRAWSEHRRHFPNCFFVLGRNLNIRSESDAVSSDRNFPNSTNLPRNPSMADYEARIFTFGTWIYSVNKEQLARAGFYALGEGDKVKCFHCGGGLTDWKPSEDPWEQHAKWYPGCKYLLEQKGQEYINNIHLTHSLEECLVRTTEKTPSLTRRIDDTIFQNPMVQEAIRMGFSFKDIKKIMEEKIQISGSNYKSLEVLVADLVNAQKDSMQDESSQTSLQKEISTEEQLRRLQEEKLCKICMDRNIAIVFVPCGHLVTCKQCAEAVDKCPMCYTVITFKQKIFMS

Sequence of Dihydroorotate dehydrogenase (quinone), mitochondrial (Plasmodium falciparum (isolate 3D7)) (Q08210 whole entry, looked up): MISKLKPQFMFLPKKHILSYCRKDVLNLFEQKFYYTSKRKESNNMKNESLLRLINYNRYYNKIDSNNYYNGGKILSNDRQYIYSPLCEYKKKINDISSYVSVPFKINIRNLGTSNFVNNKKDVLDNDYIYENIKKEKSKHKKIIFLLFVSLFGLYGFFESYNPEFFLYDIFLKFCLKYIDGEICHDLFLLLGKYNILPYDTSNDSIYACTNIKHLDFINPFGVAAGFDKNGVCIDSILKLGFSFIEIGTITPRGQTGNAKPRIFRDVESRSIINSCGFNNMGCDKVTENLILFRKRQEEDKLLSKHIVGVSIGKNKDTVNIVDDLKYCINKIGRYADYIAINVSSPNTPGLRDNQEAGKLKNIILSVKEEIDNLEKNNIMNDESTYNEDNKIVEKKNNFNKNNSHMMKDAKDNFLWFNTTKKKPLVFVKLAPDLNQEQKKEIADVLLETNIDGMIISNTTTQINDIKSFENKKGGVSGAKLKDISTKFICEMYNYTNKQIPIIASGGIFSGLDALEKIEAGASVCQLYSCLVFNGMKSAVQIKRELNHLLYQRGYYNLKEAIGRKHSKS

SMILES	z-score [1]	z-score [2]	z-score [3]	composite z-score [4]	z-score [5]	z-score [6]	z-score [7]	z-score [8]	z-score [9]	composite z-score [10]
O=C1O[C@@H](c2ccccc2)[C@@H](c2ccccc2)N2[C@@H](c3ccc(O)cc3)[C@]3(C(=O)Nc4ccc(C#CC5=CCCCC5)cc43)[C@@H](C(=O)N3CCCCCCC3)[C@H]12	-0.109	-1.2 (inactive)	0.158 (inactive)	-1.81 (inactive)	1.22 (inactive)	-0.976 (inactive)	0.326 (inactive)	-0.199 (inactive)	0.177	0.691
COC(=O)[C@@]1(Cc2ccc(F)cc2)[C@H]2c3cc(C(=O)N4CCCC4)n(CCO)c3C[C@H]2CN1C(=O)c1ccccc1	-0.31	0.894 (inactive)	-1.38 (inactive)	-0.757 (inactive)	-0.278 (inactive)	0.302 (inactive)	0.0412 (inactive)	-0.654 (inactive)	-0.908	-0.16
CN(C)CCCCNC(=O)[C@H]1C[C@H]2C(=O)NCC(=O)N2[C@H]1c1cccc(OCCO)c1	1.15	0.425 (inactive)	1.59 (inactive)	-0.0392 (inactive)	-0.711 (inactive)	1.06 (inactive)	0.779 (inactive)	0.834 (inactive)	0.158	-0.0286
COCCOC(=O)N1C(=O)[C@@]2(c3cc(C#CCCO)ccc31)[C@H](C(=O)N1CCN(c3ncccn3)CC1)[C@H]1C(=O)O[C@H](c3ccccc3)[C@H](c3ccccc3)N1[C@@H]2c1ccc(O)cc1	-0.335	-0.142 (inactive)	0.359 (inactive)	-1.22 (inactive)	1.85 (inactive)	0.135 (inactive)	0.947 (inactive)	1.6 (inactive)	0.818	-0.031
CCCCCN1CC=CC23O[C@@H]4C=CCOC(=O)[C@@H]4[C@H]2C(=O)N(CCCCCO)[C@@H]3C1=O (stereo not given in full)	0.773	-0.284 (inactive)	-0.295 (inactive)	-1.09 (inactive)	0.441 (inactive)	-0.196 (inactive)	-0.151 (inactive)	-0.352 (inactive)	0.0715	-0.244
O=C1C2C=CC(C(O)C(c3ccccc3)c3ccccc3)N(Nc3ccccc3)C2C(=O)N1c1ccccc1 (stereo not given)	0.9	-0.659 (inactive)	-1.05 (inactive)	1.09 (inactive)	1.26 (inactive)	0.347 (inactive)	-0.615 (inactive)	-0.0085 (inactive)	-0.403	0.34
C=CCN1C(=O)[C@]2(O[C@H](CCn3cc([C@H](O)c4ccccc4)nn3)[C@@H]([Si](C)(C)c3ccc(OC)cc3)[C@@H]2C)c2cc(N3C(=O)c4cccc5cccc3c45)ccc21	-1.1	0.0523 (inactive)	-2.78 (inactive)	0.739 (inactive)	1.69 (inactive)	0.88 (inactive)	0.908 (inactive)	0.591 (inactive)	-3.61	0.0435
COCCOC(=O)N1C(=O)[C@@]2(c3cc(C#CC4=CCCCC4)ccc31)[C@H](c1ccc(OCCO)cc1)N1[C@H](c3ccccc3)[C@H](c3ccccc3)OC(=O)[C@H]1[C@@H]2C(=O)N1CCCCCCC1	-0.748	-0.747 (inactive)	-0.168 (inactive)	-0.859 (inactive)	3.23 (inactive)	-0.766 (inactive)	-0.363 (inactive)	0.817 (inactive)	-0.435	0.248
COc1ccc([Si](C)(C)[C@H]2[C@H](CCO)O[C@@]3(C(=O)N(Cc4ccccc4)c4ccc(N(C=O)c5ccccc5)cc43)[C@@H]2C)cc1	0.0056	1.53 (inactive)	-2.24 (inactive)	-0.363 (inactive)	2.58 (inactive)	5.16 (inactive)	1.28 (inactive)	0.733 (inactive)	-1.28	-0.0668
CC(C)CNC(=O)[C@@H]1c2ccccc2C(=O)N(CC23CC4CC(CC(C4)C2)C3)[C@H]1c1ccc(CO)cc1	0.82	-1.17 (inactive)	1.93 (inactive)	-0.42 (inactive)	-0.397 (inactive)	-0.0966 (inactive)	0.256 (inactive)	0.339 (inactive)	0.281	-0.13
NC(=O)N1C(=O)C2C(C1=O)C1C=C(CCCO)C2C(c2ccc(CN3CCCC3)cc2)N1Cc1cccc(OC(F)(F)F)c1 (stereo not given)	-0.708	-0.491 (inactive)	-0.504 (inactive)	-4.9 (inactive)	-0.66 (inactive)	-0.219 (inactive)	-0.385 (inactive)	-0.579 (inactive)	-0.884	0.101
